Here are results for 16 compounds from PubChem BioAssay.

Test [1] has as its system XIP peptide (Xip251-270) binding. Kind of test: XIP fragment 251-270 binding compounds – biochemical, small-molecule microarray, fluorescence 635/667 nm, 0.1 µg/mL protein, primary screen (AID 1182). To be noted: fluorescent protein binding, 635 nm, higher = more signal, called active from +8 up or from −8 down.
In test [2] the test system is XIP peptide (Xip251-270). As to the kind of experiment: compounds binding XIP fragment 251-270 – biochemical, small-molecule microarray, fluorescence 635/667 nm, 0.5 µg/mL protein, primary screen (AID 1183). To be noted: fluorescence 635 nm, higher = more signal.
Test [3] is described as follows: blood-stage malaria parasite viability loss – strain 3D7, DAPI fluorescence, 100 nL, primary screen (AID 1184).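 Further: parasites grown inside human red blood cells in medium with human serum.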 To be noted: P. falciparum 3D7 growth, 3 d, higher = more signal.
Test [4] has as its target Homeobox protein Hox-A13 (Mus musculus) (UniProt Q62424). As to the kind of experiment: disruptors of Hoxa13 oligonucleotide interaction – biochemical, fluorescence polarization, labeled oligonucleotide, primary screen (AID 1185). To be noted: Hoxa13:DNA binding, 15 min, higher = more signal, called active from +8 up or from −8 down. On the technique in general: Polarisation of emitted light reports the rotation of a fluorescent probe.

The nature of test [5]: blockers of DNA damage checkpoint Chk1 activation – imaging, HeLa, hydroxyurea, phospho-Chk1 antibody, percent positive cells, primary screen (AID 1186). To be noted: hydroxyurea-induced phospho-Chk1 immunofluorescence imaging, higher = more signal.
Test [6] in a line: blockers of DNA damage checkpoint Chk1 activation – imaging, HeLa, hydroxyurea, phospho-Chk1 nuclear intensity, primary screen (AID 1187). To be noted: hydroxyurea-induced phospho-Chk1 immunofluorescence imaging, higher = more signal.

The source made the active and inactive calls. Unless noted, how the calls were made is not given here.

Homeobox protein Hox-A13 (Mus musculus), sequence (Q62424 whole entry, looked up): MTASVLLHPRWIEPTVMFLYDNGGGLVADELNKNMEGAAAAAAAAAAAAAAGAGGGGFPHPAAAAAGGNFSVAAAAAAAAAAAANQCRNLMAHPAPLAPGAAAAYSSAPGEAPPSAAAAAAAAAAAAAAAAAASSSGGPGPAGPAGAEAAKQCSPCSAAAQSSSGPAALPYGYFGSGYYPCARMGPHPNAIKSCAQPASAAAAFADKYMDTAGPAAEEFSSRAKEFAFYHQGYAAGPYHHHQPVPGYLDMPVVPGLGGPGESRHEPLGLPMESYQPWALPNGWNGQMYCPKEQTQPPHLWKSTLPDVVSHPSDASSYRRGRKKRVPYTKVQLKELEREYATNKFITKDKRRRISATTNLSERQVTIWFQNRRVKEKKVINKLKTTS

On to `COCCOC(=O)N1C(=O)[C@@]2(c3cc(C#CCCO)ccc31)[C@H](c1ccccc1OCCO)N1[C@H](c3ccccc3)[C@H](c3ccccc3)OC(=O)[C@H]1[C@@H]2C(=O)Nc1nc2ccccc2s1`, for which the composite z-score in test [1] was 1.45 (inactive); in test [2] it was 0.823. Moreover, the z-score in test [3] is -1.45; in test [4] it was 1.85 (inactive); in test [5], 0.0686 (inactive); in test [6], 0.0927 (inactive).
Consider `CC(C)(C)OC(=O)CC[C@]1(C(=O)NCC(O)CO)N=C(c2ccc(OCCCO)cc2)O[C@H]1c1ccccc1` (stereo partly specified), for which the composite z-score was 0.0294 (inactive) in test [1] and 0.628 in test [2]. Moreover, the z-score in test [3] is -1.74; in test [4], -4.14 (inactive); in test [5] it was -0.703 (inactive); in test [6], -0.886 (inactive).
Regarding `O=C1C2C=CC(C(O)c3ccccc3)N(Nc3ccccc3F)C2C(=O)N1c1ccccc1` (stereo unspecified), the composite z-score is 1.07 (inactive) in test [1] and 0.726 in test [2]. Besides, the z-score in test [3] was 0.199; in test [4], -3.79 (inactive); in test [5], 0.237 (inactive); in test [6], 0.0511 (inactive).
For the compound `C=CCOC(=O)[C@H]1[C@@H]2C(=O)O[C@@H](c3ccccc3)[C@@H](c3ccccc3)N2[C@@H](c2ccc(OCCOC(=O)[C@@H]3C[C@@H]4C(=O)N[C@@H](CCCCN(C)C)C(=O)N4[C@@H]3c3ccc(O)cc3)cc2)[C@]12C(=O)Nc1ccccc12`, the composite z-score was 2.41 (inactive) in test [1] and 0.878 in test [2]. Also, the z-score in test [3] was 0.0953; in test [4] it was 4.03 (inactive); in test [5], -0.768 (inactive); in test [6], -0.475 (inactive).
Consider `CCCCO[C@H]1C[C@H]2C(I)=C[C@@H]1C(=O)[C@]21CO1`, for which the composite z-score was -0.178 (inactive) in test [1] and 0.08 in test [2]. Besides, the z-score is 1.06 in test [3], -1.07 (inactive) in test [4], 0.187 (inactive) in test [5] and -0.0533 (inactive) in test [6].
`COCCCNC(=O)[C@@]1(Cc2ccccc2N=[N+]=[N-])N=C(c2ccc(OCCCO)cc2)O[C@H]1c1ccccc1`: the composite z-score in test [1] is 0.226 (inactive); in test [2], 0.818. The z-score in test [3] is -2.49; in test [4], -5.46 (inactive); in test [5], 0.0251 (inactive); in test [6], 0.285 (inactive).
For the compound `O=C1OCC=C[C@H]2OC34C=CCN(Cc5ccccc5)C(=O)[C@H]3N(CCCCCCO)C(=O)[C@@H]4[C@@H]12` (stereo partly specified), the results for the composite z-score in test [1] and in test [2] were 1.49 (inactive) and 0.295, respectively. The z-score is -1.16 in test [3], -4.53 (inactive) in test [4], -0.584 (inactive) in test [5] and -0.232 (inactive) in test [6].
`COc1cc2c(cc1O)C(C)N(Cc1ccc([N+](=O)[O-])o1)CC2` (stereo unspecified): the composite z-score in test [1] is 0.563 (inactive); in test [2], 0.962. In addition, the z-score was -1.2 in test [3], -6.22 (inactive) in test [4], 0.0111 (inactive) in test [5] and 0.264 (inactive) in test [6].
Regarding `CCOC(=O)C[C@H]1[C@H](OC(=O)c2ccccc2-c2ccccc2)[C@@H](NC(=O)C2CCCCC2)c2cc(OCCCO)ccc2N1C(=O)Cc1ccc(OC)cc1`, the composite z-score in test [1] is 0.0141 (inactive); in test [2] it was 0.333. Also, the z-score was 0.273 in test [3], -3.62 (inactive) in test [4], -0.0021 (inactive) in test [5] and 0.223 (inactive) in test [6].
For `COC(=O)[C@@]1(Cc2ccc(OC)cc2)[C@H]2c3cc(C(=O)N(C)C)n(C[C@H](O)CO)c3C[C@H]2CN1C(=O)c1ccccc1`, the values for the composite z-score in test [1] and in test [2] were 0.309 (inactive) and -0.587, respectively. In addition, the z-score in test [3] was -1.74; in test [4], -3.35 (inactive); in test [5], 0.708 (inactive); in test [6], 0.22 (inactive).
Regarding `COc1ccc(-c2nc(-c3ccccc3)c3c(c2C)CO[Si]3(C(C)C)C(C)C)cn1`, the composite z-score in test [1] is -0.447 (inactive); in test [2] it was -0.447. For the same compound, the z-score in test [3] was 0.193; in test [4], -3.37 (inactive); in test [5], 0.0411 (inactive); in test [6], 0.126 (inactive).
Consider `COc1ccc(NC(=O)O[C@H]2[C@H](OC(=O)Nc3ccccc3)[C@@H](OC(=O)Nc3ccccc3)[C@@H](OC)O[C@@H]2CO)cc1`, for which the values for the composite z-score in test [1] and in test [2] were 0.551 (inactive) and 0.925, respectively. Besides, the z-score is -2.47 in test [3], -6.22 (inactive) in test [4], -0.454 (inactive) in test [5] and -0.429 (inactive) in test [6].
For `CC(C)Cc1ccc(CN2CC[C@@H](NC(=O)Nc3ccccc3)C2)cc1`, the composite z-score is -0.243 (inactive) in test [1] and -0.238 in test [2]. Besides, the z-score in test [3] is -1.51; in test [4], 0.339 (inactive); in test [5] it was 0.146 (inactive); in test [6], 0.459 (inactive).
In the case of `CCOC(=O)C1CCCCN1` (stereo unspecified), the composite z-score was -0.679 (inactive) in test [1] and -0.0839 in test [2]. Also, the z-score in test [3] is 1.57; in test [4], 0.65 (inactive); in test [5], 0.0889 (inactive); in test [6], 0.0121 (inactive).
Regarding `CC(C)N1CC=CC23O[C@@H]4C=CCOC(=O)[C@@H]4[C@H]2C(=O)N(CCCO)[C@@H]3C1=O` (stereo partly specified), the composite z-score in test [1] is 0.816 (inactive); in test [2], 0.749. In addition, the z-score is -1.91 in test [3], -3.62 (inactive) in test [4], 0.762 (inactive) in test [5] and 0.0478 (inactive) in test [6].
For the compound `COCCOC(=O)N1C(=O)[C@@]2(c3cc(C#CCNC(N)=O)ccc31)[C@H](C(=O)N1CCc3cc(OC)c(OC)cc3C1)[C@H]1C(=O)O[C@H](c3ccccc3)[C@H](c3ccccc3)N1[C@@H]2c1ccccc1OCCO`, the composite z-score in test [1] was 1.53 (inactive); in test [2], 0.498. For the same compound, the z-score is -2.2 in test [3], 0.577 (inactive) in test [4], 0.0782 (inactive) in test [5] and 0.147 (inactive) in test [6].
